Compound activity (PubChem BioAssay)
This is one part of a sample in which hits are shown more often than they occur.
Methyltransferases: Primary Screen for Target Class Profiling of Small Molecule Inhibitors of Methyltransferases | AID 1745853, 2022 | hit rate 3.9% among 25,000 | purified enzyme, MTase-Glo SAH luminescence; active compounds read low | calls only at 40 µM; call rule not given here
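Each enzyme was reacted with SAM and its substrate, with compounds tested once at 40 uM; SAH formed was read by MTase-Glo luminescence.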
MTase-Glo ctr: inhibits MTase-Glo coupling enzymes without methyltransferase; shares compounds with Methyltransferases; MTase-Glo coupled enzymes, SAH conversion luminescence, no MTase; Potency, µM (series often up to 57.3 µM), actives largely listed as inhibitors; hit rate 6% among 180; active = well fitted inhibition curve with a large enough effect
Each line names hits and unclear results; the compound was inactive in the other large screens (follow-up assays come after a bar, where shown).

CC1CCCC(NC(=O)C2(C)Cn3c(cc4sccc43)C(=O)N2Cc2ccc(F)cc2)C1C (centres undefined)	none
COc1c2c(c(C)c3c1C(=O)OC3)O[C@@]1(C)CC(O)C(C(C)(C)O)[C@](C)(CCC(=O)O)[C@H]1C2 (some centres undefined)	none
CC(=O)Nc1cc(-c2cc(C(=O)NCc3cccnc3)c3c(c2)N(C)CCO3)ccn1	Methyltransferases active | MTase-Glo ctr inactive
O=C(OCc1ccccc1)N1CCOCC12CCN(Cc1c[nH]c3ccccc13)CC2	Methyltransferases active | MTase-Glo ctr inactive
CCC(C)NC(=O)c1ccc2c(=O)n(C)c3nn(CC(=O)c4cccc(OC)c4)c(=O)n3c2c1 (centres undefined)	none
CN1CCCC2(C1)CN(C)c1ccc(C(=O)NCC3CCCCC3)cc12 (centres undefined)	Methyltransferases active | MTase-Glo ctr inactive
CCCn1c(=O)c2ccccc2n2c(SCC(=O)Nc3ccc(F)cc3F)nnc12	none
Cc1cc2c(cc3n2CC(C)(C(=O)NC2CCCCCCC2)N(Cc2cccc(Cl)c2)C3=O)o1 (centres undefined)	none
CC(C)OCCCN1C(=O)c2cc3ccccc3n2CC1(C)C(=O)NC1CCCCCC1 (centres undefined)	none
O=C(NC1CC1)c1ccc2c(=O)nc3c(-c4ccc(F)cc4)n[nH]n3c2c1	none
CCOC(=O)c1cc2n(n1)CC(C)(C(=O)NC1CCCC1)N(c1ccc(F)cc1C)C2=O (centres undefined)	none
Cn1c(=O)n(C)c2cc(S(=O)(=O)N3CCN(c4ccccc4F)CC3)ccc21	none
CC(C)CNC(=O)c1ccc2c(=O)n(C(C)C)c3nn(C)c(=O)n3c2c1	none
CCCn1c(=O)c2ccc(Cl)cc2n2c(=O)n(Cc3ccccc3F)nc12	none
CCc1cc2c(cc3n2CC(C)(C(=O)NC2CCCCC2)N(c2ccc(OC)c(OC)c2)C3=O)s1 (centres undefined)	none
CCn1cc(CN2CCN(C(=O)c3cccs3)CC2)ccc1=O	Methyltransferases active | MTase-Glo ctr inactive
CCN(CC)c1cc(CCC(=O)N2CCN(c3cccc(OC)c3)CC2)ccn1	Methyltransferases active | MTase-Glo ctr inactive
O=C(CC1CCCC1)N1CCC(Nc2cccnc2)C1 (centres undefined)	Methyltransferases active | MTase-Glo ctr inactive
O=C(Cn1ccc2cc(S(=O)(=O)N3CCCC3)ccc21)NCCc1ccco1	none
Cn1c(COc2cccc(CN3CCCC3)c2Cl)nnc1C1CC(N)C1 (centres undefined)	Methyltransferases active | MTase-Glo ctr inactive
CC1(C(=O)NC2CCCCCC2)Cn2c(cc3occc32)C(=O)N1Cc1cccc(Cl)c1 (centres undefined)	none
COCCNC(=O)C1(C)Cn2nc(-c3ccccc3)cc2C(=O)N1c1ccc(F)cc1C (centres undefined)	none
O=C(NC1CCCC1)N1CCCC(C(=O)N2CCC(c3nc4ncccc4[nH]3)C2)C1 (centres undefined)	none
O=C(/C=C/c1ccc(O)c(O)c1)O[C@@H]1[C@@H](O)[C@H](OC2CCCCC2O)O[C@H](CO)[C@H]1O (some centres undefined)	none
CCOC(=O)c1cc2n(n1)CC(C)(C(=O)NC1CCC(C)CC1)N(c1ccc(NC(C)=O)cc1)C2=O (centres undefined)	none
CCOc1ccc(C(=O)Cn2nc3n(Cc4ccc(F)cc4)c(=O)c4ccccc4n3c2=O)cc1	none
C=Cc1ccc(Cn2nc3n(Cc4ccccc4)c(=O)c4ccc(C(=O)NCC(C)C)cc4n3c2=O)cc1	none
COc1ccccc1Oc1ncccc1CNCc1c(F)cccc1Cl	none
CCC(C)NC(=O)CCc1nnc2n(CCc3ccccc3)c(=O)c3ccccc3n12 (centres undefined)	none
CCN(CC)Cc1cnc2c(C(=O)N3CCCN4CCC[C@H]4C3)cnn2c1	Methyltransferases active | MTase-Glo ctr inactive
CC(C)Cn1c(=O)c2cc(F)ccc2n2c(SCc3ccccc3F)nnc12	none
CC(C)NC(=O)N1Cc2c(sc3c2CCCC3)-n2cccc2C1c1ccc(Cl)cc1 (centres undefined)	none
CC1CCN(S(=O)(=O)c2ccc3c(ccn3CCC(=O)NCCC3=CCCCC3)c2)CC1	none
CCCn1c(=O)c2ccc(C(=O)NC3CCCC3)cc2n2c(SCC(=O)c3ccc(F)cc3)nnc12	none
O=C(Cn1nc2nc(Nc3ccc(F)cc3)ccn2c1=O)Nc1ccc(F)cc1F	none
Cn1cc(-c2ccc3c(c2)CCN3C(=O)Cc2cccc(C(F)(F)F)c2)c2c(N)ncnc21	none
CN(C)CCc1c[nH]c2ccc(C[C@H]3COC(=O)N3)cc12	none
CC1CCN(S(=O)(=O)c2ccc3c(ccn3CC(=O)NCc3ccc4c(c3)OCO4)c2)CC1	none
O=C(CCc1nnc2n(Cc3ccccc3)c(=O)c3ccccc3n12)N1CCN(C2CCCCC2)CC1	none
COc1ccccc1CNc1nc2c(S(=O)(=O)c3ccc(C)cc3)nnn2c2ccccc12	none
Cn1cc(CN2CCCC(COc3ccccc3C(=O)N3CCCCC3)C2)c2ccccc21 (centres undefined)	Methyltransferases active | MTase-Glo ctr inactive
CCOc1ccc(CN2C(=O)c3ccc(-c4ccco4)n3CC2(C)C(=O)NC2CCCCC2)cc1 (centres undefined)	none
CC(C)OCCCn1c(=O)c2ccccc2n2c(CCC(=O)N3CCN(c4ccccc4)CC3)nnc12	none
COc1ccc(S(=O)(=O)NC[C@H]2Cn3c(-c4ccc(Cl)cc4)cnc3CO2)cc1	Methyltransferases active | MTase-Glo ctr inactive
CC1(C(=O)NCc2ccccc2)Cn2c(ccc2-c2ccco2)C(=O)N1Cc1ccc(Cl)cc1 (centres undefined)	none
CN(CC(=O)Nc1cccc(F)c1)S(=O)(=O)c1ccc2[nH]c3c(c2c1)CCCC3	none
COc1cccc(CN2CCCC3(CCN(C(=O)c4cnc(C)cn4)C3)C2)c1 (centres undefined)	none
CC1CCCCC1NC(=O)C1(C)Cn2c(cc3sccc32)C(=O)N1CCc1ccccc1 (centres undefined)	none
Cc1ccc(Cl)cc1N1CCN(CCNC(=O)CCc2nnc3n(C)c(=O)c4ccccc4n23)CC1	none
c1ccc(-c2cc3c(cn2)NCCN(Cc2ccccn2)C3)cc1	Methyltransferases active | MTase-Glo ctr inactive
Cc1cc(C)cc(NC(=O)Cn2nc3n(C)c(=O)c4ccc(C(=O)NC5CCCC5)cc4n3c2=O)c1	none
CCC1CCCCN1CCCNC(=O)c1cc2n(n1)CC(C)(C(=O)NC1CCCC1)N(C)C2=O (centres undefined)	none
O=C(c1nc2c(o1)CCN(Cc1cccc(F)c1)CC2)N1CCOCC1	none
COc1cccc(C2c3cccn3-c3sc4c(c3CN2C(=O)Nc2cc(C)ccc2OC)CCCC4)c1 (centres undefined)	none
C=C1C(=O)O[C@@H]2[C@H]3C(C)=CC(=O)C3=C(C)[C@@H](OC(=O)/C(C)=C\C)[C@H](O)[C@@H]12	none
CC1(C(=O)NC2CCCCCCC2)Cn2c(cc3occc32)C(=O)N1C1CCCCCC1 (centres undefined)	none
Cc1ccc(C)c(Cn2nc3n(CCC(C)C)c(=O)c4ccc(C(=O)NC(C)C)cc4n3c2=O)c1	none
CC(C)CCNC(=O)C1c2c(n(C)c3ccccc23)SCC(=O)N1c1ccc(C(C)C)cc1 (centres undefined)	none
Cc1cc(N2CCN(Cc3nnc(C4CC(N)C4)n3C)CC2)cc(C)n1 (centres undefined)	none
O=C(O)c1cc(-c2cccc(CO)c2)cc(S(=O)(=O)NC2CCCC2)c1	none
CC(CCc1ccc(O)cc1)NCCc1ccc(O)c(O)c1 (centres undefined)	none
CCCCNC(=O)CCc1nnc2n(CCc3ccccc3)c(=O)c3ccccc3n12	none
Cn1c(C(=O)NCCN2CCCCC2)cc2c1CCN(Cc1cccc(F)c1)C2	Methyltransferases active | MTase-Glo ctr inactive
Cc1cnccc1NCCn1ccnc1-c1cc2n(n1)CCCNC2	Methyltransferases active | MTase-Glo ctr inactive
CC1(C(=O)NC2CCCC2)Cn2c(nc3ccccc32)C(=O)N1Cc1cccc(Br)c1 (centres undefined)	none
